The other results are listed elsewhere or left out. Values without a mark were called inactive.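 The calls were made as follows: active = signal drop giving an AC50 within twice the top valid tested concentration of each sample (actives reach about 35 µM in these data); inactive = activity opposite to expected, plus the rest.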

The nature of this assay: DNA binding of candidate compounds, dose response, artefact control for RAD54 inhibitor project, biochemical, fluorescence polarization, cherry-pick (AID 651673).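 Also: polarization loss reports compound binding to salmon sperm DNA; 0% = neutral control median and -100% = 10 µM mitoxantrone control.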 The note with it: Acridine orange-DNA displacement, 20 min; series mostly up to 35 µM; activity change, negative = DNA binding: at the top concentration.
Consider `Cc1nc2ccccc2c2oc(C(=O)NCCCN3CCC(C)CC3)cc12`, for which the “activity change, negative = DNA binding” value was -13.5%. In the case of `COc1ccccc1C(=O)C(O)c1ccccc1OC` (stereo not drawn), the “activity change, negative = DNA binding” value was -5.88%. Consider `CN1CCN(CCCNC(=O)c2cc3c(=O)oc4ccccc4c3s2)CC1`, for which the “activity change, negative = DNA binding” value was -21%.

For the compound `COc1cccc2sc3cc(NCC[C@@H]4CCCN4C)ccc3c(=O)c12`, the “activity change, negative = DNA binding” value was -7.26%.

With `CCN(CC)CCn1c2ccc(Cl)cc2c2nc(C)sc21`, the “activity change, negative = DNA binding” value is -1.63%. For `Cc1cc2oc3ccc(NCCC4CCCN4C)cc3c(=O)c2cc1C` (stereo not drawn), the “activity change, negative = DNA binding” value was -3.62%. The figure for `O=C(NCCCN1CCOCC1)c1cnn2c(-c3ccccc3)cc(-c3ccccc3)nc12` is -0.136%. `c1ccc(-c2nnc(SCc3nc4ccccc4[nH]3)o2)cc1`: the “activity change, negative = DNA binding” value is 0.107%. For `CCn1c(=N)c(C(=O)NCCCOC)cc2c(=O)n3cccc(C)c3nc21`, the “activity change, negative = DNA binding” value was -6.19%. In the case of `CC1CCc2sc3nc(N4CCN(CCO)CC4)n4ncnc4c3c2C1` (stereo not drawn), the “activity change, negative = DNA binding” value is 9.08%. In the case of `COc1ccc(C(=O)Nc2cc(C)c(NC(=O)c3ccccc3OC)cn2)cc1`, the “activity change, negative = DNA binding” value was -5.9%.

`COC(=O)c1c(NC(=O)c2ccc(S(=O)(=O)N3CCOCC3)cc2)sc2c1CCN(C(C)C)C2`: the “activity change, negative = DNA binding” value was 14.2%.

With `CCOCCCNC(=S)Nc1ccc2nc(N3CCN(CC)CC3)cc(C)c2c1`, the “activity change, negative = DNA binding” value was -9.47%. `CCOC(=O)C1C(=O)NC(N2CCN(c3ccccc3)CC2)=NC1c1ccco1` (stereo not drawn): the “activity change, negative = DNA binding” value was 3.21%.

With `CCN(CC)CCCNC(=O)c1cc2c(=O)[nH]c3ccc(C)cc3c2s1`, the “activity change, negative = DNA binding” value was -18.1%. In the case of `Cc1cccn2c(=O)c3cc(C#N)c(=O)n(CCCN4CCOCC4)c3nc12`, the “activity change, negative = DNA binding” value was -9.39%.

Turning to `COc1ccc(CCn2c(=N)c(C(=O)NCC3CCCO3)cc3c(=O)n4cccc(C)c4nc32)cc1OC` (stereo not drawn), the “activity change, negative = DNA binding” value is -13%. Turning to `CN(C)CCN(C(=O)CN1C(=O)c2ccccc2C1=O)c1nc2cc3c(cc2s1)OCCO3`, the “activity change, negative = DNA binding” value was 1.9%.
